# This is part of a sample that, as a whole, favours compounds with a hit. Of some 79,000 tested, about 15% had one in any assay. The source made the active and inactive calls. Cut-off read from the data, not from the text of the source: active = growth inhibition above about 70%; inactive = the rest.
# Test: NCI Yeast Anticancer Drug Screen. Data for the rad50 strain (AID 155);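 note: 0% = growth of vehicle-only cultures of the same strain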
# Settings: S. cerevisiae rad50 strain growth inhibition; at 50.0 µM; stronger effect = higher value
# Summary of the method: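 DNA repair mutant yeast, compound exposure, growth read-out; inhibition is taken relative to vehicle.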
row,SMILES,growth inhibition
1,COc1ccc(N)cc1OC,-2.15% (inactive)
2,N.N.N.N.N.O=C([O-])C(=O)[O-].[Co+3].[O-][Cl+3]([O-])([O-])O.[O-][Cl+3]([O-])([O-])[O-],-12.3% (inactive)
3,COc1ccc2c(c1)CCC1C2CCC2(C)C1CCC21CCNP(=O)(N(CCCl)CCCl)O1 (stereo not given),72% (active)
4,NC(=O)CI,30.8% (inactive)
5,COc1cc(/C=C2\C(O)C3CCN2CC3)cc(OC)c1OC (stereo not given),-9.25% (inactive)
6,FC(F)(F)[S-].FC(F)(F)[S-].[C-]#[O+].[C-]#[O+].[C-]#[O+].[C-]#[O+].[C-]#[O+].[C-]#[O+].[C-]#[O+].[C-]#[O+].[Mn].[Mn],99.3% (active)
7,O=C(COc1ccc(Cl)c(Cl)c1)Nc1ccccc1S(=O)(=O)F,27.6% (inactive)
8,CN1CC[CH2][Sn]([Cl])([Cl])[CH2]CC1,-1.25% (inactive)
9,CN(C)C1OCCO1,-8.45% (inactive)
10,CN(C)c1ccc(N=Nc2ccc([As](=O)(O)O)cc2)cc1,-23.1% (inactive)
11,CCN1C(=O)C(C)C(=O)N(C)C1=O (stereo not given),-33.6% (inactive)
12,COc1cc2c(cc1OC)[C@@H]1C(=O)c3ccc4c(c3O[C@@H]1CO2)C[C@H](C(C)C)O4,-11.2% (inactive)
13,C=CCOCC1CO1 (stereo not given),9.1% (inactive)
14,CCN(CC)CC#N,3.8% (inactive)
15,CC1(C)N=C(N)N=C(N)N1c1ccc(OCCOc2ccc(S(=O)(=O)F)cc2)cc1,-11.1% (inactive)
16,NNC(N)=NCCCC(N)C(=O)O (stereo not given),-22% (inactive)
17,C1CC[N-]CC1.C1CC[N-]CC1.[Cl][Pt+2]([Cl])([Cl])[Cl],4.65% (inactive)
18,O=C(CCN1CC=C(c2ccccc2)CC1)c1ccc(F)cc1,76.5% (active)
19,C/C(CCl)=N/NC1=NC(C)(CCC2(C)N=C(N/N=C(/C)CCl)SP2(=O)NC23CC4CC(CC(C4)C2)C3)P(=O)(NC23CC4CC(CC(C4)C2)C3)S1 (stereo not given),-9.25% (inactive)
20,N/C(=N\NS(=O)(=O)c1ccccc1)N[N+](=O)[O-],-3.1% (inactive)

row,SMILES,growth inhibition
1,Nc1nc(CC(N)C(=O)O)c[se]1 (stereo not given),56.8% (inactive)
2,Cc1ccc([Se][Se]c2ccc(C)cc2)cc1,55.5% (inactive)
3,CCCOC(=O)c1ccccc1N,6.05% (inactive)
4,O=c1[nH]c2ccccc2c(=O)n1-c1ccco1,4.2% (inactive)
5,CO[C@H]1C[C@H](O[C@H]2CC[C@@]3(C)[C@H](CC[C@@H]4[C@@H]3CC[C@]3(C)[C@@H](C5=CC(=O)OC5)CC[C@]43O)C2)O[C@H](C)[C@H]1O,33.2% (inactive)
6,O=C(O)C(CP(=O)(O)O)=C(Cl)Cl,-21.4% (inactive)
7,Nc1ccc([As](=O)(O)O)cc1C(=O)O,-16.3% (inactive)
8,ClCCN(CCCl)c1cc(Cl)ccc1Oc1ccccc1,-35.8% (inactive)
9,O=c1c(O)c(-c2ccccc2)oc2ccccc12,12.6% (inactive)
10,O=C(Nc1c(O)[nH]c(=S)[nH]c1=O)c1ccccn1,6.95% (inactive)
11,CCN1CCOC(CC)(c2cc(Cl)cc(Cl)c2Cl)C1 (stereo not given),6.35% (inactive)
12,NC(N)=N/N=C/c1ccc(Cl)c(Cl)c1,8.45% (inactive)
13,COc1cc(/C=C(\C)[N+](=O)[O-])cc(OC)c1,18.9% (inactive)
14,CCOc1cc(CCNC)c2c(ccc3ccc(OC)c(O)c32)c1OC,27.2% (inactive)
15,Oc1cc(N2CC2)c(O)cc1N1CC1,12.8% (inactive)
16,O=C1NC(=S)NC(=O)C1=Cc1ccco1,-4.55% (inactive)
17,PCc1ccccc1.[Cl][Hg][Cl],-34.7% (inactive)
18,O=C(Cl)OC1CS(=O)(=O)CC1O (stereo not given),-6.6% (inactive)
19,BrCCCBr,15.1% (inactive)
20,CN1CCN(C)C12C=c1ccccc1=CC21CC1,5.05% (inactive)
